Assay results reported in ChEMBL document CHEMBL4513216, “Probing the Open Global Health Chemical Diversity Library for Multistage-Active Starting Points for Next-Generation Antimalarials” (ACS Infect Dis, 2020).
Out of some 69,000 compounds screened, about 8,600 (12%) showed an effect of 50% or more. For the sample, strong results were picked, then their nearest neighbours and some compounds at random.

Each compound was assayed on Plasmodium berghei (assay: Screen against P. berghei liver stage (PbLuc), transformed with Luciferase, at 10uM). Details: tested at 10 uM.
Format: functional, HepG2

Row | Compound | INHIBITION [%]
1 | CCC(C)c1cc(C(=O)N(CC(=O)NC)c2cccc(F)c2)on1 (configuration not stated) | 3.04
2 | Cc1ccc(N2CCC3(CC2)CCN(C2CCOC2)CC3)nn1 (configuration not stated) | 8.85
3 | Cc1ccc(S(=O)(=O)NC[C@H]2OC[C@@H](NCc3ccccc3)[C@@H]2O)cc1 | 20.7
4 | COc1cccc2cc(CNCc3ccc(N4CCCC4)nc3)oc12 | 21.6
5 | CC(C)Oc1ccc2c(NC(=O)CNC(N)=O)nn(CC(F)(F)F)c2c1 | 29.7
6 | NC(=O)CC1CCN(Cc2ccccc2OCC(F)(F)F)CC1 | 16.1
7 | CCc1nnc(CN(C)C(=O)C(CC)n2c(CC)nc3ccccc32)o1 (configuration not stated) | 52.7
8 | Cn1cccc1C(=O)N1CCC2(CC1)CC(N1CCOCC1)C2 | -23.3
9 | CC(C)n1cnnc1CN(C)C(=O)c1cccnc1O | 18.6
10 | O=C(CCc1ccc(Cl)cc1)N[C@@H]1CC[C@@H](O)[C@@H]1O | 45.75
11 | COc1cccc(OCC(=O)NCc2ccc3[nH]c(=O)[nH]c3c2)c1 | 12.6
12 | CC(C)(C)c1cnc(CN(Cc2cccnc2)CC2CCCO2)o1 (configuration not stated) | 75.4
13 | Cc1c(C(=O)NC2CCCOC2)nnn1-c1ccccc1 (configuration not stated) | 17.1
14 | CCO[C@@H]1CCN(c2ccc(C)nn2)[C@@H]1Cc1cnn(C)c1 | 24.8
15 | CC(c1ccccc1)N(C)C(=O)Cn1cc(NC(=O)C(C)(C)C)cn1 (configuration not stated) | -41.1
16 | Cn1cc(C(=O)Nc2ccc3c(c2)N(C(=O)c2ccco2)CC3)nn1 | 20.1
17 | c1coc(CN2CCO[C@H]3[C@H](OCC4CC4)CC[C@@H]32)c1 | -2.27
18 | COc1cc(CNCc2c(C)nn(C)c2N(C)C)ccc1OCCO | 21.6
19 | Cc1noc(NC(=O)CCNC(=O)c2ccc(Br)cc2)n1 | 14.1
20 | COc1ccccc1OCCC(=O)N1CCCC1Cn1cccn1 (configuration not stated) | 33.3
21 | Cc1nc(CN2CCN(C(=O)COCc3ccccc3)CC2)no1 | 4.2
22 | Cc1ccc(NC2CCN(C(=O)c3cscn3)CC2)nn1 | -77.1
23 | CNc1ncc(CN(C)C(=O)[C@@]23CNC[C@@H]2CN(C(=O)C2CC2)C3)cn1 | -149

Row | Compound | INHIBITION [%]
24 | COc1cc(N2C[C@H]3CCN(CCN4CCCC4)C[C@H]3C2)ncn1 | 52.6
25 | COc1cccc(C2=CCN(CCN3CCCC3=O)CC2)c1 | 51.7
26 | c1cncc(-n2cnnc2CCCN2CCOCC2)c1 | 3.69
27 | CCOc1ncccc1CNC(=O)N1CCCC1c1ccsc1 (configuration not stated) | 40.9
28 | CN(CCC(=O)N1CCc2sccc2C1)Cc1ccc2c(c1)OCCO2 | -7.35
29 | CC[C@@H]1N(Cc2nccs2)CCC[C@]12CCC(=O)N2C | -27
30 | CN(C)C(=O)CN1CCCC1c1nc(N)ncc1-c1ccc(F)cc1 (configuration not stated) | 34
31 | CC(C)NC1CCc2[nH]c(=O)ccc2C1 (configuration not stated) | 86.2
32 | Cc1c[nH]c(CN(C)C(C(=O)O)c2c(F)cccc2OC(C)C)n1 (configuration not stated) | 58.2
33 | Cn1cc(CN2CCC3(CC2)COC(COc2ccccn2)C3)cn1 (configuration not stated) | 30.3
34 | Cc1cc(C)n(CC2CCCCN2C(=O)CCc2ccncc2)n1 (configuration not stated) | 4.52
35 | Cc1ccc(NC2CCN(C(=O)COC3CCCCC3)CC2)nn1 | -7.81
36 | Cc1nc(CC(=O)NCCNc2nccc(C(F)(F)F)n2)cs1 | 22.6
37 | COc1ccc(CNC(=O)c2ccc(Cl)cc2F)cc1C(=O)O | -8.55
38 | Cc1nc2cc(-c3nccn3C)nn2c(N2CCC(O)CC2)c1C | 12.3
39 | CCOC(C)C(=O)NCCNS(C)(=O)=O (configuration not stated) | 19.3
40 | O=C(c1ccncc1)N1C[C@H]2CC[C@@H](C1)N(S(=O)(=O)c1cccnc1)C2 | -66.4
41 | CNC(=O)CS(=O)(=O)Cc1cc(Cl)c2c(c1)OCCO2 | 21.5
42 | CCc1nc2n(n1)CC(NCc1nnc(C(C)C)o1)CC2 (configuration not stated) | 60.2
43 | CN(C)c1cccc(C(=O)NCC2(O)CCOCC2)c1 | 58.3
44 | Cc1cc(NC(=O)NCc2ccc(S(=O)(=O)N3CCCC3)s2)no1 | 68
45 | O=c1cc(CNS(=O)(=O)C2CC2)nc2n1CCCN(CC1CC1)C2 | 33.1
46 | O=C(c1cnccn1)N1CC2(CCN(Cc3ccsc3)C2)C1 | 23.3

Row | Compound | INHIBITION [%]
47 | Cn1cccc1C(=O)NCc1cnc2n1CCN(CC1CC1)C2 | -13
48 | O=C([C@H]1CC[C@@H]2[C@@H](CCN2Cc2ccsc2)O1)N1CCOCC1 | -45.5
49 | CN(C)CC(=O)NC1CC(C)(C)Cc2nc(C(C)(C)C)ncc21 (configuration not stated) | 43.6
50 | Cc1[nH]/c(=N\C(=O)c2csc(NC3CCCC3)n2)sc1C | 83.8
51 | CC(C)c1noc(CN(C)C(c2ccc(F)cc2)c2cccnc2)n1 (configuration not stated) | 38.6
52 | CCCOc1cc(CNC(=O)Nc2cccc(C(C)=O)c2)ccn1 | 16.6
53 | c1cc(-c2ccc3c(c2)CCC32CCN(c3nncs3)CC2)co1 | 24.9
54 | Cn1cc(C2CCCN2C(=O)c2ccc(Br)o2)cn1 (configuration not stated) | 12.2
55 | Cn1cc(Br)cc(NC(=O)Cc2cccs2)c1=O | 53.3
56 | CCc1nc(CN(C(C)=O)C2CCN(Cc3cnc(C)cn3)C2)no1 (configuration not stated) | 12.4
57 | OC(CN1CCN(Cc2cc(F)ccc2F)CC1)C1CC1 (configuration not stated) | -6.11
58 | Cc1ccc(CN2CC[C@@]3(O)CCN(S(=O)(=O)N(C)C)C[C@H]3C2)cc1C | -4.95
59 | CCC1CC(=O)NCc2nc3sc(C)cn3c21 (configuration not stated) | 53.3
60 | Cc1cnc(-c2nc(C3CCN(Cc4ccccc4Cl)CC3)no2)cn1 | 32.35
61 | c1cnc(N2CCO[C@H]3[C@H](OCC4CCOCC4)CC[C@@H]32)nc1 | 21.6
62 | CC(C)CN1CCCn2nc(CNC(=O)CN3CCOC3=O)cc2C1 | 7.92
63 | Cc1nc(C2CCCN2C(=O)CCCn2cccn2)no1 (configuration not stated) | -25.9
64 | Cc1cc(C(=O)N(CC2CCCO2)c2ccncc2)c(C)o1 (configuration not stated) | 26.4
65 | CN(CCCNC(=O)N1CCCC1c1ccsc1)c1ccccn1 (configuration not stated) | 52
66 | COc1ccccc1OCC(=O)NCC(C)(O)c1ccccc1 (configuration not stated) | 9.79
67 | Cc1c(Cl)c(C(=O)NN2CCOCC2)nn1C | 55.7
68 | CCc1nc(CN2CCN(C(=O)c3cncnc3CC)CC2)cs1 | -86.365
69 | CN(C)C(=O)CN1CCCCC1c1nc(N)ncc1-c1ccccc1 (configuration not stated) | 19.3

Row | Compound | INHIBITION [%]
70 | CCCC(=O)NCc1cccc(C(=O)OC)c1 | 51.4
71 | Cc1oncc1C(=O)N1CCOCC2(CCN(c3ccccn3)C2)C1 (configuration not stated) | 45.1
72 | Cc1ccc(CNCC2CCCn3ccnc32)s1 (configuration not stated) | 43.7
73 | COCCOc1cccc(CNC(=O)CN2CCN(C)CC2C)c1 (configuration not stated) | 17.883
74 | O=C1CCC[C@]2(CN(S(=O)(=O)N3CCCCC3)C[C@H]2c2cccnc2)N1 | 17.4
75 | Cc1nccnc1C1CCN(C(=O)C(C)C)CC1 | 29.35
76 | Cc1cccc(CO[C@H]2CN(c3nnc(C)s3)[C@@H]3CCCO[C@H]23)n1 | 22.2
77 | Cc1nc2ccccn2c1CN1C[C@@H](CN(C)CCO)[C@@H](CO)C1 | 29
78 | Cc1cccc(C(=O)N2CC[C@@H]3[C@H]2CCC(=O)N3c2ccccc2)n1 | 65.7
79 | Cc1nc(C)c(C(=O)NCC(c2ccccc2Cl)N2CCOCC2)s1 (configuration not stated) | 62.3
80 | Cc1csc2c(N3CCNC(C(=O)Nc4ccc(F)cc4)C3)ncnc12 (configuration not stated) | 62.8
81 | Oc1cccc(CN2CCN(c3nccc(CCC(F)(F)F)n3)CC2)c1 | 74.7
82 | CNC(=O)c1cccnc1NCc1ccc(Cn2cccn2)cc1 | 21.9
83 | CC(C)C(C)n1nccc1NC(=O)Cn1cnc2ccccc21 (configuration not stated) | -8.99
84 | O=S(=O)(CCCNC1CCc2ncnn2C1)c1ccccc1 (configuration not stated) | 31.3
85 | CC(c1cccc(-c2nccn2CCc2ccccn2)c1)N(C)C (configuration not stated) | 36.5
86 | NC(=O)C1(c2cnccn2)CCCN1Cc1ccc(Cl)cc1 (configuration not stated) | -7.79
87 | CCn1c(CC2CCN(C(=O)c3cc(CC(C)C)on3)CC2)n[nH]c1=O | 51.7
88 | Cc1cc(C)n(C2CCCN(C(=O)CCNc3ncccn3)C2)n1 (configuration not stated) | 41.5
89 | CO[C@H]1CO[C@@]2(CCCN(C(=O)C3CC=CC3)C2)C1 | 22.2
90 | CCCc1nc(NCCOC)c2c(n1)c(C)nn2CC | 17
91 | CCNC(=O)CNS(=O)(=O)c1cc(Br)ccc1F | 53.6
92 | Cc1cc2cccc(C(=O)N3CCOC(CCN(C)C)C3)c2o1 (configuration not stated) | 33

Row | Compound | INHIBITION [%]
93 | COc1cccc(CC(=O)N2CCC(c3ccn4nccc4n3)CC2)c1 | 23.9
94 | O=C(CN1CCCc2cc(F)cc(F)c21)Nc1ccc(Br)cn1 | -5.57
95 | CN(C)C(=O)CN1CCOCC2(CCN(CC3CCOCC3)CC2)C1 | 34.9
96 | CN1CCC(c2cc(C(F)(F)F)n3ccnc3n2)CC1 | 26.3
97 | O=C(CCOc1ccccc1)N1CCCC(c2ncc[nH]2)C1 (configuration not stated) | 52.7
98 | O=C(N1CCCC1)N1CCC2(CC1)C(=O)N(CC1CC1)c1ccccc12 | 23.5
99 | Cc1ccsc1CNC1CCCN(Cc2noc(C3CC3)n2)C1 (configuration not stated) | 31.8
100 | Cc1cc(C(=O)N2CCOCC2c2nc(C)c[nH]2)nc(O)n1 (configuration not stated) | 27.75
101 | CCOc1cc(CNCC2CN(C3CC3)CCO2)ccc1OC (configuration not stated) | 22.3
102 | O=c1cc(CNCc2ccc3c(c2)OCO3)nc2ccc(Br)cn12 | 28
103 | CCOc1ccc(CSC(C)c2nc(C)no2)nc1 (configuration not stated) | 60.2
104 | O=C(N1CCOCC1)N1CCC(Nc2ccncn2)CC1 | 29.4
105 | CN(C)CC(=O)N1CCc2cccc(S(=O)(=O)N3CCOCC3)c2C1 | 21.2
106 | Cc1ccc(F)c(C(=O)Nc2c(C(N)=O)n[nH]c2C)c1 | -18.3
107 | CN1CCCN(C[C@@H]2CN(C(=O)CC3CCC3)C[C@@H]2CO)CC1 | -6.91
108 | CC(C)(C)CN[C@@H]1CO[C@H](CNC(=O)C2CCCC2)[C@H]1O | 51
109 | Cc1cnn(CC2CCCN2C(=O)c2cc3c(F)cccc3[nH]2)c1 (configuration not stated) | 24.6
110 | CCN(Cc1cccnc1)C1CCN(c2ccccc2)C1=O (configuration not stated) | -2.27
111 | COCCNC(=O)[C@H]1C[C@@H]2CCN(Cc3ccncc3)C[C@H]2O1 | -1.36
112 | O=C(c1ccccc1-c1nc[nH]n1)N1CCOC(C(F)(F)F)C1 (configuration not stated) | 7.15
